Source: PubChem BioAssay (National Center for Advancing Translational Sciences (NCATS))
Sampled rows, rich in hits. Any-hit rate of the full collection: about 2.4%.
D2 antagonist – antagonists of human D2 dopamine receptor; inhibition, % at 10 µM; hit rate 2% among 340,000; HEK293 TREx D2 cells, calcium flux, dopamine EC80; P14416; in the data active = inhibition above about 30%; inactive = below that, where a call was filed; also: 0% is about no effect
Target sequence (P14416 whole entry, looked up): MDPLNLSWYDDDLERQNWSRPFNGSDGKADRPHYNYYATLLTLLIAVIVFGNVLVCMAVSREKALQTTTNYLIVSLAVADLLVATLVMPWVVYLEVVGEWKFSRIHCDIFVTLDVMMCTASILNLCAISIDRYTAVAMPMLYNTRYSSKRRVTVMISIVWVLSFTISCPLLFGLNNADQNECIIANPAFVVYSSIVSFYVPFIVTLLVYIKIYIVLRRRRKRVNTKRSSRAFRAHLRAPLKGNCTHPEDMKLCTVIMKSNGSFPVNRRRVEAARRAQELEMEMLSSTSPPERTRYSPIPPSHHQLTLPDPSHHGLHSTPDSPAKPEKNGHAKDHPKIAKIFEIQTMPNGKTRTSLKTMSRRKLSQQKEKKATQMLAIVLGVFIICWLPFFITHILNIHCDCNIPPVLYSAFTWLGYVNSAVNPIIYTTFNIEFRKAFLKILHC
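Tetracycline-induced HEK293 T-REx cells expressing D2 force-coupled to calcium signalling were dye-loaded, exposed to compound for 180 s, then challenged with an EC80 of dopamine; calcium flux was followed kinetically for a further 180 s.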
D2 ag-1 – activates the human D2 dopamine receptor; hit rate 0.53% among 340,000; activation, % at 2 µM; P14416; HEK293 T-REx D2 cells, calcium flux agonist mode;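 active = activation over 3 SD above normal in the single-dose calcium agonist read, cut at about 30% in these data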; also: 0% is about no effect
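Agonism scored from kinetic calcium signal (1 read/sec, 180 s) following compound pin transfer, after a 10 s baseline. Cells: HEK293 Trex line expressing inducible D2 receptor coupled to calcium, dye-loaded after overnight culture at 30 C.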
D2 PAM-1 – potentiates the human D2 dopamine receptor allosterically. DiscoveRx D2 beta-arrestin cells, luminescence, 90 min; 100% = 57 uM dopamine signal. potentiation, % (concentration not given with the values). hit rate 0.23% among 360,000. AID 624464; in the data active = potentiation above about 50%; inconclusive = mostly about 30% to 49%
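PathHunter beta-arrestin assay in DiscoveRx D2 cells. Compounds were added with an EC20 of dopamine (50 nM final) for 90 min at 37 deg C. Luminescence was read 1 h after detection reagent, with 57 uM dopamine as the EC100 control.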
D2 PAM-2 – positive allosteric modulators of human D2 dopamine receptor; AID 485347; HEK293 T-REx D2, calcium flux, EC20 dopamine potentiation; potentiation, % at 10 µM; hit rate 0.34% among 340,000;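 active = potentiation over 3 SD above the plate norm, cut at about 30% in these data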; also: 0% is about no effect
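Primary screen. Calcium kinetics in induced HEK293 T-REx D2 cells: compound pre-addition 180 s, EC20 dopamine, 180 s more.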
D2 ag-2 – agonists of human D2 dopamine receptor (beta-arrestin). DiscoveRx PathHunter D2 beta-arrestin, luminescence, 90 min; 100% = 57 uM dopamine signal. AID 624465. P14416. hit rate 0.084% among 360,000. activation, % (no concentration beside the values); in the data active = activation above about 40%; inconclusive = between about 15% and that limit
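DiscoveRx PathHunter D2 beta-arrestin cells (2,100/well) attached overnight, then compound-stimulated 90 min at 37 C in HBSS/10 mM HEPES/0.1% Tween-20 buffer; beta-galactosidase complementation read by luminescence after 1 h at ambient temperature. Dopamine 57 uM final (EC100) as control.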
D3 ag – confirmation of human D3 dopamine receptor agonists, beta-arrestin; AID 720506; shares compounds with D2 ag-1; DiscoveRx D3 beta-arrestin cells, luminescence, 90 min; hit rate 4% among 2,300; Potency, µM (series often up to 76.9 µM), without a hit: at the highest dose activation, most hits filed as activators;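 also: potency is read from the fitted curve at half-maximal effect; 100% = dopamine control response; nearly all actives have a fitted effect of over 70% in size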
D2 ag-3 – D2 receptor agonism, beta-arrestin counterscreen; shares compounds with D2 ag-1; DiscoveRx PathHunter D2 beta-arrestin, luminescence, 90 min; response scale: percent relative to full dopamine signal; Potency, µM (highest dose often 76.9 µM), for the others: top-dose activation, most hits filed as activators; hit rate 5.9% among 2,300; AID 720507; also: potency is read from the fitted curve at half-maximal effect; % of control where 0% means no effect; nearly all actives have a fitted effect of over 70% in size
* marks the source's active call; other numbers are inactive results; u = inconclusive; x = no result shown; ! = a repeat was not active. Unless noted, calls follow the shape of the dose curve; as a rule, active = well fitted activation curve with a large enough effect; inconclusive = small, poorly fitted or top-dose-only effect; inactive = flat fitted curve, though single readings scatter.

SMILES | D2 antagonist | D2 ag-1 | D2 PAM-1 | D2 PAM-2 | D2 ag-2 | D3 ag | D2 ag-3
CC(C)N(Cc1nc(-c2ccccc2)no1)C(=O)c1ccc(Cl)cc1 | -2 | 51* | -7 | -20 | -8 | -11% | 4%
CCCCN(CC(=O)NC1CC1)S(=O)(=O)c1ccc(OCC)cc1 | 2 | 0 | -5 | 17 | -3 | x | x
Cn1c(CS(=O)Cc2c(Cl)cccc2Cl)nnc1SCc1ccc(Cl)cc1 (configuration not stated) | 31* | -1 | -10 | 11 | 0 | x | x
O=C(c1cc(S(=O)(=O)N2CCOCC2)ccc1F)N1CCN(Cc2ccccc2)CC1 | -9 | 0 | -7 | 0 | -2 | x | x
CCN1C(C(=O)Nc2cc(C)on2)=C(O)c2ccccc2S1(=O)=O | 14 | 38* | -1 | 4 | -2 | 3% | 12%
COc1ccccc1N1CCN(CC(=O)Nc2c(C)n[nH]c2C)CC1 | 53* | 67* | -21 | -21 | -2 | -10% | 7%
Cc1nc2nc(-c3ccc(Cl)cc3)[nH]n2c(=O)c1C | 6 | 0 | x | -8 | x | x | x
CNC[C@H](O)c1cccc(O)c1 | 91* | 77* | 5 | -28 | 2 | -1% | u
CCOC(=O)c1ccc(-n2cccc2/C=C2\NC(=O)NC2=O)cc1 | 7 | -1 | x | -14 | x | 2% | 2%
O=C(c1ccccc1)N1CCN(Cc2ccccc2)CC1 | 21 | 3 | -28 | -11 | 1 | -23% | u
C=CCN1C(=O)C(CC(=O)Nc2ccccc2)N(Cc2ccccn2)C1=S (configuration not stated) | -7 | -1 | -3 | x | 4 | x | x
CCOC(=O)N1CCC(N2CCN(c3ccccc3)CC2)CC1 | 74* | 45* | 9 | -11 | u | u | u
Cc1ccc(S(=O)(=O)N(C)C)cc1NC(=O)CSc1ccc2c(c1)OCCO2 | 36* | 0 | -22 | -2 | 2 | x | x
CN(C)S(=O)(=O)c1ccc(N2CCCC2)c(C(=O)NNC(=O)COc2cccc(F)c2)c1 | 24 | 0 | -4 | 2 | -1 | -7% | 0%
Cc1cc(NC(=O)CSc2nc3ccccc3c(=O)n2-c2ccccc2)no1 | x | x | 2 | 14 | 2 | x | x
COc1ccc(N(CC(=O)Nc2cccnc2)S(=O)(=O)c2ccc(C)cc2)cc1Cl | 4 | 5 | -20 | x | -1 | x | x
COC(=O)N/N=C\c1c(C)[nH]n(-c2ccccc2)c1=O | 13 | -1 | -14 | 4 | -4 | x | x
CCOC(=O)N1CCC(N2CCCC(C(=O)c3cccc(OC)c3)C2)CC1 (configuration not stated) | 40* | 50* | -30 | -24 | 3 | -10% | 3%
COc1ccc(CNc2nc(NCc3ccc(OC)cc3)n(C(=O)c3ccncc3)n2)cc1 | 3 | 1 | -10 | 8 | -2 | x | x
CCOC(=O)N1CCN(CC(=O)Nc2c(C(=O)OC)[nH]c3cc(C)ccc23)CC1 | x | x | -7 | -12 | 15 | u | 16%
COc1ccc(OCC(O)CN2CCN(c3ncccn3)CC2)cc1 (configuration not stated) | 62* | 70* | -19 | -20 | u | u | u
Cc1[nH]nc2c1C(c1ccsc1)C1=C(CC(C)(C)CC1=O)N2 (configuration not stated) | 10 | 42* | -14 | -4 | -3 | -10% | -6%
CN(C(=O)c1ccccc1C(=O)OCC(=O)c1ccc(F)cc1)c1ccccc1 | 23 | 0 | -8 | -8 | -3 | -4% | 0%
CCOC(=O)c1c(C)n(C)c2ccc(OCC(O)CNCCc3ccccc3)cc12 (configuration not stated) | 31* | 2 | -25 | -12 | 1 | -7% | -3%
CC(=O)C12OC1CC1C3CCC4=CC(=O)CCC4(C)C3CCC12C (configuration not stated) | 0 | 0 | -18 | -3 | 0 | x | x
SMILES | D2 antagonist | D2 ag-1 | D2 PAM-1 | D2 PAM-2 | D2 ag-2 | D3 ag | D2 ag-3
Cc1ccc(CN(C)C(=O)COC(=O)CSc2cc(C)c3ccccc3n2)cc1 | -24 | 0 | 2 | -4 | -5 | -3% | 0%
CCc1noc(C)c1C(=O)NNC(=O)COc1ccccc1C | 24 | 1 | -1 | -6 | -2 | -6% | -5%
COc1ccc(CN([C@H](C)CO)S(=O)(=O)N(Cc2ccccc2)[C@H](CO)C(C)C)cc1 | 5 | 0 | -4 | 12 | -1 | -5% | -6%
Cc1cccc(C)c1NC(=O)NCCCN1CCN(c2ccccc2)CC1 | 72* | 74*! | -12 | -29 | u | u | u
C=CCSc1nnnn1-c1ccc(OC)cc1 | 0 | 1 | -11 | -10 | -1 | x | x
OC(COCc1cccs1)CN1CCN(c2ccccc2Cl)CC1 (configuration not stated) | x | x | -31 | -24 | 3 | x | x
O=C(CCNC(=O)c1ccc([N+](=O)[O-])cc1)Nc1cc(Cl)ccc1N1CCOCC1 | 15 | 1 | 2 | 4 | 1 | x | x
O=C(Nn1cnc2ccccc2c1=O)c1ccc(Br)cc1 | 26 | 43* | -2 | -12 | 0 | 29% | 10%
O=C(CCN1CCN(c2ccccc2)CC1)NNC(=O)c1cccc2ccccc12 | 85* | 74* | -18 | -16 | u | u | 18%
CC(CCc1ccccc1)NCc1ccncc1 (configuration not stated) | 64* | 68* | 0 | -23 | u | u | u
CC(C)CCNC(=O)c1ccc(Cn2c(=S)[nH]c3ccccc3c2=O)cc1 | 20 | 0 | -2 | -3 | 3 | x | x
CCC(=O)N/N=C/c1ccc(-c2ccc([N+](=O)[O-])cc2)o1 | 14 | 0 | -1 | 4 | 7 | x | x
CC(C)NC(=O)c1ccc(NC(=O)CC2SC(N3CCCC3)=NC2=O)cc1 (configuration not stated) | -5 | 1 | 0 | -3 | 4 | x | x
CCOc1ccc(NC(=O)CCN2CCN(c3ccccc3OC)CC2)cc1 | 61* | 27 | -31 | -28 | 1 | -7% | 4%
O=C1CCC(C(=O)N2CCN(c3ccc(F)cc3)CC2)CN1CC1CCCCC1 (configuration not stated) | -1 | -1 | -11 | 1 | -4 | x | x
COc1ccc(-c2nc(C#N)c(NCc3ccc(F)cc3)o2)cc1OC | 8 | 1 | -18 | 5 | 1 | x | x
COc1cccc(-n2cc(CNCc3c(C(=O)N(C)C)nc4ccc(Cl)cn34)cn2)c1 | x | x | -22 | -21 | -3 | 10% | 0%
CCCS(=O)(=O)N1CCC(C(=O)NC2CCCCC2C)CC1 (configuration not stated) | 10 | 1 | -23 | -1 | -5 | -15% | -3%
